# The supplement of paper PMC8728848
# Many of the other results were omitted from the sample, so the strongest signals are more common in it than they were.
# B1: TAL6-6LysM (Trichoderma atroviride) (protein)
# chain: AASKLGVPQPAQRDQVNCQLYAVQPNDNCIDISSKNNITYAQLLSWNPSLSSTCSNLASLNSSSICVSNPKGTFSISSNTVGATDIATTTAPVPSPTLDQTTSRCAKYYQVSDGDDCSHLTAQFAITLKDFIFLNSEVWQNCTNLELGYYYCVEPVGYISTYPGYLPTATTKPFNQTSATSLPYDGDPWARFSSNSSVIPIANGTRVDCYSYVYVKNLTENLFADCWNMASMYEITREELVLWNPSLGNDGSSGSNLSGAEASQVASSIAIPTTAPSSITTNLYTYPCTVAANISYCVALVSSTGALPTNTAPPGPHASGEISNCTAWFAPEAYDTCKSILDIFEMSFANFYKMNPSVGPDCSGLAVGTNYCVSTYPNGEDPNDDWDGDDSIPSISPTGIITPTPTQSGMVSNCNKFYDVHSNDGCSAIASSQHVDLSSLYKWNPAIKTDCSGLQASVYVCIGILTTSMSTTSKLPTTTSKPSTTSKPPTGITTPTPTQSGMVKNCNKFYDVHSGDGCSAIASSQKVNLSSFYLWNPAVKTDCSGLQASVFVCIGTLTTSMSTTTSKLPTTTSKPSTTSKPPTGIITPTPTQNGMVKNCNKFYDVHSGDGCSAIASSQKVNLSSFYLWNPAVKTDCSGLQASVFVCVGTATTTTAAGITTPTPTQSGMVSGCNKFYDVHAGDGCSAIASSQKIALSSLYKWNPAVKTDCSGLQASVYICIGVGNAAAARVTGAAASFLEQKLISEEDLNSAVDHHHHHH
# What was measured:
# Test in all cases: glycan array binding signal (z-score within array); higher = stronger binding
# Settings in all cases: glycan notation: IUPAC condensed, linker removed
# [1] = target: Fuc(a1-2)Gal(b1-3)GlcNAc(b1-3)Gal(b1-4)Glc
# In short: (§1)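 Glycan array data were curated from 3228 arrays in the Consortium for Functional Glycomics database and kept only where the protein sequence was available. Glycan names were converted to IUPAC-condensed notation, and columns mapping to the same glycan were averaged. The binding signal is a within-array Z-score, averaged across arrays of the same protein sequence at different concentrations or buffers and across linkers. Negative Z-scores can be read as non-binding.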
# [2] = target: Fuc(a1-2)Gal(b1-3)GlcNAc6S
# In short: as §1
# [3] = target: Fuc(a1-2)Gal(b1-3)[Fuc(a1-4)]GlcNAc(b1-2)Man(a1-3)[Fuc(a1-2)Gal(b1-3)[Fuc(a1-4)]GlcNAc(b1-2)Man(a1-6)]Man(b1-4)GlcNAc(b1-4)[Fuc(a1-6)]GlcNAc(b1-4)[Fuc(a1-6)]GlcNAc
# In short: as §1
# [4] = target: Fuc(a1-2)Gal(b1-4)GlcNAc(b1-2)Man
# In short: as §1
# [5] = target: Fuc(a1-2)Gal(b1-4)GlcNAc(b1-3)[Fuc(a1-2)Gal(b1-4)GlcNAc(b1-6)]GalNAc
# In short: as §1
# [6] = target: Fuc(a1-2)Gal(b1-4)GlcNAc(b1-6)GalNAc
# In short: as §1
# [7] = target: Fuc(a1-2)Gal(b1-4)[Fuc(a1-3)]GlcNAc(b1-3)Gal(b1-4)[Fuc(a1-3)]GlcNAc(b1-3)Gal(b1-4)[Fuc(a1-3)]GlcNAc
# In short: as §1
# Fuc(a1-2)Gal6S(b1-4)Glc = target: Fuc(a1-2)Gal6S(b1-4)Glc
# In short: as §1
# [8] = target: Fuc(a1-2)[Gal(a1-3)]Gal(b1-4)GlcNAc(b1-3)[Fuc(a1-2)[Gal(a1-3)]Gal(b1-4)GlcNAc(b1-6)]GalNAc
# In short: as §1
# [9] = target: Fuc(a1-2)[Gal(a1-3)]Gal(b1-4)[Fuc(a1-3)]GlcNAc(b1-3)GalNAc
# In short: as §1
# [10] = target: Fuc(a1-2)[GalNAc(a1-3)]Gal
# In short: as §1
# [11] = target: Fuc(a1-2)[GalNAc(a1-3)]Gal(b1-3)GlcNAc(b1-3)GalNAc
# In short: as §1
# [12] = target: Fuc(a1-2)[GalNAc(a1-3)]Gal(b1-4)[Fuc(a1-3)]GlcNAc(b1-3)GalNAc
# In short: as §1
# [13] = target: Fuc(a1-3)[GalNAc(b1-4)]GlcNAc
# In short: as §1
# [14] = target: Gal(a1-3)Gal(b1-4)GlcNAc(b1-2)Man
# In short: as §1
# [15] = target: Gal(a1-3)Gal(b1-4)GlcNAc(b1-2)Man(a1-3)[Gal(a1-3)Gal(b1-4)GlcNAc(b1-2)Man(a1-6)]Man(b1-4)GlcNAc(b1-4)GlcNAc
# In short: as §1
# Gal(a1-4)Gal(b1-4)Glc = target: Gal(a1-4)Gal(b1-4)Glc
# In short: as §1
# Gal(b1-3)Gal = target: Gal(b1-3)Gal
# In short: as §1
# [16] = target: Gal(b1-3)GalNAc(b1-4)Gal(b1-4)Glc
# In short: as §1
# Gal(b1-3)GlcNAc(b1-2)Man = target: Gal(b1-3)GlcNAc(b1-2)Man
# In short: as §1
# [17] = target: Gal(b1-3)GlcNAc(b1-3)GalNAc
# In short: as §1
# [18] = target: Gal(b1-3)[Fuc(a1-4)]GlcNAc(b1-6)GalNAc
# In short: as §1
# Gal(b1-4)Gal = target: Gal(b1-4)Gal
# In short: as §1
# [19] = target: Gal(b1-4)GlcNAc(b1-2)Man(a1-6)[Man(a1-3)]Man(b1-4)GlcNAc(b1-4)GlcNAc
# In short: as §1
# [20] = target: Gal(b1-4)GlcNAc(b1-3)Gal(b1-3)GalNAc
# In short: as §1
# [21] = target: Gal3S(b1-4)[Fuc(a1-3)]Glc6S
# In short: as §1
# Gal3S6S(b1-4)GlcNAc = target: Gal3S6S(b1-4)GlcNAc
# In short: as §1
# Gal3S6S(b1-4)GlcNAc6S = target: Gal3S6S(b1-4)GlcNAc6S
# In short: as §1
# Gal6S(b1-4)GlcNAc6S = target: Gal6S(b1-4)GlcNAc6S
# In short: as §1
# GalNAc(a1-3)Gal = target: GalNAc(a1-3)Gal
# In short: as §1
binder,measurement,setting,value
B1,glycan array binding signal (z-score),[1],-0.234
same,glycan array binding signal (z-score),[2],0.906
same,glycan array binding signal (z-score),[3],0.449
same,glycan array binding signal (z-score),[4],-0.377
same,glycan array binding signal (z-score),[5],-0.205
same,glycan array binding signal (z-score),[6],3.12
same,glycan array binding signal (z-score),[7],2.68
same,glycan array binding signal (z-score),Fuc(a1-2)Gal6S(b1-4)Glc,-0.385
same,glycan array binding signal (z-score),[8],-0.724
same,glycan array binding signal (z-score),[9],0.955
same,glycan array binding signal (z-score),[10],-0.757
same,glycan array binding signal (z-score),[11],0.204
same,glycan array binding signal (z-score),[12],-0.108
same,glycan array binding signal (z-score),[13],2.99
same,glycan array binding signal (z-score),[14],0.538
same,glycan array binding signal (z-score),[15],0.08
same,glycan array binding signal (z-score),Gal(a1-4)Gal(b1-4)Glc,2.69
same,glycan array binding signal (z-score),Gal(b1-3)Gal,-0.192
same,glycan array binding signal (z-score),[16],-0.503
same,glycan array binding signal (z-score),Gal(b1-3)GlcNAc(b1-2)Man,3.66
same,glycan array binding signal (z-score),[17],-0.729
same,glycan array binding signal (z-score),[18],1.02
same,glycan array binding signal (z-score),Gal(b1-4)Gal,-0.397
same,glycan array binding signal (z-score),[19],0.445
same,glycan array binding signal (z-score),[20],-0.573
same,glycan array binding signal (z-score),[21],2.96
same,glycan array binding signal (z-score),Gal3S6S(b1-4)GlcNAc,2.51
same,glycan array binding signal (z-score),Gal3S6S(b1-4)GlcNAc6S,3
same,glycan array binding signal (z-score),Gal6S(b1-4)GlcNAc6S,-0.018
same,glycan array binding signal (z-score),GalNAc(a1-3)Gal,2.44
